Assay results from PubChem BioAssay.
Active and inactive are the calls of the source. Unless noted, no rule for the calls is given here.

Tests used:
[1] = test system: Wnt5a (protein binding on small-molecule microarray); assay: small molecules binding Wnt5a protein – biophysical, small-molecule microarray, 635/667 nm fluorescence, primary screen (AID 1142); conditions: 635 nm fluorescence, higher = more signal;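 also: fluorescence read at 667 nm with signal to noise per printed feature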
[2] = ATP-based viability of Huh7 replicon cells – cell-based, CellTiter-Glo luminescence, basal, 48 h, cytotoxicity control for HCV replication inhibitor project, primary screen (AID 1143); conditions: higher = more signal, called active from +8 up or from −8 down;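 also: Huh7 hepatoma cells carrying a hepatitis C replication reporter with no stimulus; test concentration not given here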
[3] = Pseudomonas biofilm growth suppression – PAO1 strain, BacTiter-Glo luminescence, LB-PBS, primary screen (AID 1144); conditions: P. aeruginosa PAO1 biofilm, 12 h, higher = more signal
[4] = basal CRE-LacZ reporter activity in PC12 – cell-based, unstimulated, primary screen (AID 1145); conditions: no forskolin, luminescence, 4.5 h, higher = more signal, called active from +8 up or from −8 down
[5] = forskolin-driven CRE-LacZ activity in PC12 – cell-based, CRE-LacZ reporter, forskolin-stimulated, primary screen (AID 1146); conditions: luminescence, 4.5 h, higher = more signal, called active from +8 up or from −8 down;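 also: PC12 cells with 6xCRE LacZ reporter stimulated by forskolin 10 µM; beta-galactosidase reporter signal reflecting CREB driven transcription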
[6] = target: Streptavidin (Streptomyces avidinii) (UniProt P22629); assay: compounds binding control protein streptavidin – biophysical, small-molecule microarray, 635/667 nm fluorescence, artefact control for SMM compound annotation, primary screen (AID 1147); conditions: higher = more signal;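 also: signal reflects streptavidin binding to arrayed compounds as a control protein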
Sequence of Streptavidin (Streptomyces avidinii) (P22629 whole entry, looked up): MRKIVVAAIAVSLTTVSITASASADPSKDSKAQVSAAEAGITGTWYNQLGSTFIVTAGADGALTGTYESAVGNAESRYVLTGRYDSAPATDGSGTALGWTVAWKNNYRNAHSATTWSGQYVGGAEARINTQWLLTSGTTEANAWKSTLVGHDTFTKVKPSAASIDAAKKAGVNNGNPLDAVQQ

[7] = probe aInhba binding on compound microarray – biochemical, small-molecule microarray, 635/667 nm fluorescence, primary screen (AID 1148); conditions: higher = more signal;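 also: score merges 667nm spot fluorescence with signal-to-noise for antibody binding to printed compounds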
Torsin-1A (Homo sapiens) [8] = target: Torsin-1A (Homo sapiens) (UniProt O14656); assay: TOR1A wild-type binding on microarray – cell lysate, small-molecule microarray, lysate, 635/667 nm, primary screen (AID 1149); conditions: COS7 hTOR1A-WT lysate, 635 nm fluorescence, higher = more signal
Sequence of Torsin-1A (Homo sapiens) (O14656 whole entry, looked up): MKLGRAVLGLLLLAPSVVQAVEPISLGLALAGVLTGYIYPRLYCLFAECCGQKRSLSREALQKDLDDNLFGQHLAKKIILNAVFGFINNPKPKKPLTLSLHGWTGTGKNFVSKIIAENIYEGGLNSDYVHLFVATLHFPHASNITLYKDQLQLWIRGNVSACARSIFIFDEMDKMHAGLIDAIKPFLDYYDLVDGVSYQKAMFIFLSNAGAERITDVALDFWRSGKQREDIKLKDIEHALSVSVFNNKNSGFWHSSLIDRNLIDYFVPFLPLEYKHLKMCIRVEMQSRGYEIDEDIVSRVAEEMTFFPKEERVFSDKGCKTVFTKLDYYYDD

Torsin-1A (Homo sapiens) [9] = target: Torsin-1A (Homo sapiens) (UniProt O14656); assay: torsin A mutant lysate binding on microarrays – cell lysate, small-molecule microarray, COS7 lysate, 635/667 nm fluorescence, primary screen (AID 1150); conditions: COS7 hTOR1A mutant lysate, 635 nm fluorescence, higher = more signal;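 also: score pools 667 nm emission and signal to noise measuring lysate protein binding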
[10] = test system: Sonic hedgehog protein (Shh); assay: Sonic hedgehog microarray binding compounds – biochemical, small-molecule microarray, 635/667 nm fluorescence, primary screen (AID 1151); conditions: 635 nm fluorescence, higher = more signal;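 also: Shh protein binding to compounds spotted on small-molecule microarray slides; score combines spot fluorescence intensity with signal-to-noise across triplicate slides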
[11] = optical density shifts of acrAB sulA E. coli – strain DRC41, OD650, 48 h, E. coli filamentation inducer project, primary screen (AID 1152); conditions: higher = more signal, called active from +8 up or from −8 down;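 also: E. coli MC1000 strain DRC41 lacking acrAB efflux pump and sulA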
[12] = probe aLefty1 binding on compound microarray – biochemical, small-molecule microarray, 635/667 nm fluorescence, primary screen (AID 1153); conditions: higher = more signal;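 also: score merges spot fluorescence with signal-to-noise ratio from the scanned slide images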
[13] = plasmodial surface anion channel blockers, osmotic lysis – cell-based, P. falciparum Indochina, OD700, 1 h, primary screen (AID 1154); conditions: P. falciparum Indochina infected RBC osmotic lysis, higher = more signal, called active from +8 up or from −8 down
[14] = plasmodial surface anion channel blockers, osmotic lysis – cell-based, P. falciparum Indochina, OD700, 2 h, primary screen (AID 1155);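 also: lysis reports solute entry through the parasite surface anion channel PSAC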; conditions: P. falciparum Indochina infected erythrocytes, higher = more signal, called active from +8 up or from −8 down
[15] = changes in parasitized red cell lysis, either direction – P. falciparum Indochina, OD700, 3 h, PSAC antagonist project, primary screen (AID 1156); conditions: P. falciparum-infected erythrocytes, osmotic lysis, higher = more signal, called active from +8 up or from −8 down
[16] = plasmodial surface anion channel blockers, osmotic lysis – cell-based, P. falciparum Indochina, OD700, 18 h, primary screen (AID 1157); conditions: P. falciparum Indochina infected erythrocytes, osmotic lysis OD700, 18 h; higher = more signal, called active from +8 up or from −8 down
[17] = S6 kinase pathway phospho-S6 level changes – cell-based, A549, cytoblot, luminescence, serum-stimulated, primary screen (AID 1158); conditions: 5 h, higher = more signal;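 also: serum-stimulated A549 lung adenocarcinoma cells; signal is phosphorylated S6 detected by cytoblot immunostaining with HRP secondary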
[18] = target: NADPH oxidase 2 (Homo sapiens) (UniProt P04839); assay: compounds shifting NOX2 Amplex Red fluorescence – cell-based, HEK293-NOX2, PMA-stimulated, NOX inhibitor project, primary screen (AID 1159); conditions: 45 min, higher = more signal, called active from +8 up or from −8 down; also: test concentration not given here
Sequence of NADPH oxidase 2 (Homo sapiens) (P04839 whole entry, looked up): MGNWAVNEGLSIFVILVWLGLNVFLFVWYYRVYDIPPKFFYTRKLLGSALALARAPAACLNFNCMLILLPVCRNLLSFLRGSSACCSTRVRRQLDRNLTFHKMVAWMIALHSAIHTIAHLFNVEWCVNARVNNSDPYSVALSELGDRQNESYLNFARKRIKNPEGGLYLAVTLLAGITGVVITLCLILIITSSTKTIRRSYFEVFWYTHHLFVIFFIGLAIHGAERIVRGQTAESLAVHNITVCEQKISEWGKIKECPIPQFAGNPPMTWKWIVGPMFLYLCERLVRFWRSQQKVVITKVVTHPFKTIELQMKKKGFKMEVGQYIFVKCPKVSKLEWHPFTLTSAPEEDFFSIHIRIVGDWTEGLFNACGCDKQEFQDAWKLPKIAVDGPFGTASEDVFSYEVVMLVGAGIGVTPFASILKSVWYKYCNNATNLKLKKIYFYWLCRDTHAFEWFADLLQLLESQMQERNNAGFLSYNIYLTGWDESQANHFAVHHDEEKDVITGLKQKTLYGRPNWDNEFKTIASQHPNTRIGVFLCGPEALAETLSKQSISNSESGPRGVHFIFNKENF

[19] = target: NADPH oxidase 4 (Homo sapiens) (UniProt Q9NPH5); assay: compounds shifting NOX4 Amplex Red fluorescence – cell-based, HEK293-NOX4, tetracycline-induced, NOX inhibitor project, primary screen (AID 1160); conditions: HEK293-NOX4, Amplex Red H2O2 fluorescence, 45 min; higher = more signal, called active from +8 up or from −8 down
Sequence of NADPH oxidase 4 (Homo sapiens) (Q9NPH5 whole entry, looked up): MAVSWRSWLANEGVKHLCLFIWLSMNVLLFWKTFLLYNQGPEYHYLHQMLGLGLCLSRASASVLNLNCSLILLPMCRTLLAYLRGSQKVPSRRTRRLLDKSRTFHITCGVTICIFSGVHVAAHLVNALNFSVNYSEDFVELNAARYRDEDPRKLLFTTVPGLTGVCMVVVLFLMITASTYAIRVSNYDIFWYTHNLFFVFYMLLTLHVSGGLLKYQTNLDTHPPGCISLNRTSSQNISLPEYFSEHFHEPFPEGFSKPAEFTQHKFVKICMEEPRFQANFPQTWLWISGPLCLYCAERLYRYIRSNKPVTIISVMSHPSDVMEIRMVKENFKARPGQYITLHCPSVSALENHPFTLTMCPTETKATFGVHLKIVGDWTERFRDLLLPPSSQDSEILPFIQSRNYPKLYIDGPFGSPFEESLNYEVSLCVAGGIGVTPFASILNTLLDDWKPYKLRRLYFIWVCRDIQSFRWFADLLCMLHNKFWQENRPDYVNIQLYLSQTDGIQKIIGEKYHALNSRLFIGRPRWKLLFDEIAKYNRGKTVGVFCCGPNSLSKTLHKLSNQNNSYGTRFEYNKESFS

[20] = target: NADPH oxidase 5 (Homo sapiens) (UniProt Q96PH1); assay: compounds shifting NOX5 Amplex Red fluorescence – cell-based, HEK293-NOX5, NOX inhibitor project, primary screen (AID 1161); conditions: HEK293-NOX5, ionomycin, 45 min, higher = more signal
Sequence of NADPH oxidase 5 (Homo sapiens) (Q96PH1 whole entry, looked up): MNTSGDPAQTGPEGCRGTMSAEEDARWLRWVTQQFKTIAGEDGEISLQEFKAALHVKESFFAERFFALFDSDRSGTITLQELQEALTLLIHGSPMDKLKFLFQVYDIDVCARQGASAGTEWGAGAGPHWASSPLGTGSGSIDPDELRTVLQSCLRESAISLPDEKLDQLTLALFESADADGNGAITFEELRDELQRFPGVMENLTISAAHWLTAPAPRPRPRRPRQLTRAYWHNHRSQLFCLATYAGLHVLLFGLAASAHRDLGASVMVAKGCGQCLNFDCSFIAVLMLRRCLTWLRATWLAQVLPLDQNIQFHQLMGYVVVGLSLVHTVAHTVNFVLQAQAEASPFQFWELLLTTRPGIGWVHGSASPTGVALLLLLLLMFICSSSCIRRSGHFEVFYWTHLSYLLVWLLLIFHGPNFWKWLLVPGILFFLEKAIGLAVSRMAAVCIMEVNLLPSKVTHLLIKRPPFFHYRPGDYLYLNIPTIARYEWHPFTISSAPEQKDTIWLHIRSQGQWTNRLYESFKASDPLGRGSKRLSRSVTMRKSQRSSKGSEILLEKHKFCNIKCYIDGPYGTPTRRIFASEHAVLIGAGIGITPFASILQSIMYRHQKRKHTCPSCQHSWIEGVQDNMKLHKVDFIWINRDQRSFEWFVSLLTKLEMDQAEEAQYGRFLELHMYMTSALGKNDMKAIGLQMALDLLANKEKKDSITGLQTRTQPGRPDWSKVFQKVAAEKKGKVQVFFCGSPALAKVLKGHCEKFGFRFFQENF

SMILES	composite z-score [1]	z-score [2]	z-score [3]	z-score [4]	z-score [5]	composite z-score [6]	composite z-score [7]	composite z-score (Torsin-1A (Homo sapiens) [8])	composite z-score (Torsin-1A (Homo sapiens) [9])	composite z-score [10]	z-score [11]	composite z-score [12]	z-score [13]	z-score [14]	z-score [15]	z-score [16]	z-score [17]	z-score [18]	z-score [19]	z-score [20]
CC(C)c1ccc(NN2C(C(O)C(c3ccccc3)c3ccccc3)C=CC3C(=O)N(c4ccccc4)C(=O)C32)cc1 (stereo not given)	0.359	-0.29 (inactive)	-0.281 (inactive)	-0.322 (inactive)	1.3 (inactive)	1.3	0.246	0.792	0.936	-0.0266	-1.98 (inactive)	0.497	0.363 (inactive)	1.32 (inactive)	0.771 (inactive)	0.948 (inactive)	-0.582	-1 (inactive)	-4.56 (inactive)	-4.98
CN1C(=O)C2C=CC(C(O)Cc3ccccc3)N(Nc3ccccc3)C2C1=O (stereo not given)	-0.0943	0.329 (inactive)	-1.16 (inactive)	0.626 (inactive)	0.0426 (inactive)	0.996	0.0622	0.279	0.444	-0.52	-1.55 (inactive)	-0.0501	1.15 (inactive)	0.872 (inactive)	0.215 (inactive)	0.9 (inactive)	-0.709	-1.57 (inactive)	-4.77 (inactive)	-3.59
CCCC#C[Si](O[C@H](CC)c1cn([C@H](CO)Cc2ccccc2)nn1)(C(C)C)C(C)C	0.998	-0.727 (inactive)	-0.259 (inactive)	-0.388 (inactive)	-0.0711 (inactive)	0.949	-0.128	0.402	0.511	0.482	1.12 (inactive)	0.145	0.442 (inactive)	0.479 (inactive)	-1.31 (inactive)	0.752 (inactive)	-0.675	0.819 (inactive)	0.272 (inactive)	0.493
Cc1ccc(S[C@]2(C(=O)NC(C)C)CC(=O)N(Cc3ccccc3Cl)[C@@H]2c2ccc(CO)cc2I)cc1	-0.615	-2.03 (inactive)	0.248 (inactive)	-0.374 (inactive)	2.53 (inactive)	-0.265	-0.224	-1.85	-1.25	-0.008	-0.462 (inactive)	0.0023	11.2 (active)	1.44 (inactive)	0.681 (inactive)	0.377 (inactive)	-0.487	0.769 (inactive)	-1.51 (inactive)	0.183
CC(C)(C)C(=O)N[C@@H](c1ccc(Cl)cc1)[C@]1(C)C[C@H]1C1CCCCC1	0.182	-2.95 (inactive)	-0.153 (inactive)	0.197 (inactive)	0.456 (inactive)	2.44	0.634	0.895	1.18	-0.546	-0.913 (inactive)	1.06	0.671 (inactive)	0.418 (inactive)	0.0711 (inactive)	0.887 (inactive)	-0.191	-0.0125 (inactive)	-1.05 (inactive)	-0.0713
CC(=O)n1cc(C(O)C2C=CC3C(=O)N(C)C(=O)C3N2Nc2ccccc2)c2ccccc21 (stereo not given)	0.19	1.08 (inactive)	-0.114 (inactive)	0.0569 (inactive)	-0.172 (inactive)	1.13	0.246	0.383	0.606	1.04	-1.39 (inactive)	0.384	1.11 (inactive)	0.475 (inactive)	-0.372 (inactive)	0.876 (inactive)	-0.994	-1.57 (inactive)	-3.46 (inactive)	-2.78
CN1C(=O)C2C=CC(C(O)c3ccc(I)cc3)N(N3CCCCC3)C2C1=O (stereo not given)	0.512	-0.394 (inactive)	0.175 (inactive)	0.246 (inactive)	0.818 (inactive)	1.42	0.303	0.702	1.6	0.624	-2.04 (inactive)	0.699	4.08 (inactive)	0.399 (inactive)	1.33 (inactive)	0.701 (inactive)	-1.04	-0.229 (inactive)	-2.14 (inactive)	-1.63
CC(C)(C)OC(=O)CC[C@@]1(C(N)=O)N=C(c2ccc(OCCCO)cc2)O[C@@H]1c1ccccc1	0.22	-0.0043 (inactive)	-0.256 (inactive)	1.5 (inactive)	-1.12 (inactive)	0.818	-0.0533	0.361	1.42	-0.954	-0.795 (inactive)	0.345	5.46 (inactive)	0.431 (inactive)	0.726 (inactive)	0.299 (inactive)	-0.0683	-0.414 (inactive)	0.492 (inactive)	-0.0961
OC([C@@H]1CC(c2ccccc2)=NO1)[C@H]1CC(c2ccccc2)=NO1 (stereo not given in full)	0.0286	-0.263 (inactive)	-0.00202 (inactive)	2.31 (inactive)	-0.487 (inactive)	0.133	0.027	0.0801	-0.174	0.394	2.12 (inactive)	0.139	24.6 (active)	9.43 (active)	0.291 (inactive)	1.07 (inactive)	0.383	-0.51 (inactive)	-0.0169 (inactive)	0.357
C=C(CCCC)C(=O)CC[C@H](OC(=O)c1cccnc1)c1ccccc1OCCO	0.218	-2.15 (inactive)	-0.0162 (inactive)	2.21 (inactive)	1.94 (inactive)	-0.423	-0.128	1.07	0.218	0.552	0.853 (inactive)	-0.012	16 (active)	1.6 (inactive)	0.232 (inactive)	-0.674 (inactive)	1.28	-1.2 (inactive)	-0.324 (inactive)	-2.33
CCc1oc(CC[C@@H](CO)NC(=O)NCCn2cc(C3(O)CCCCC3)nn2)c(C(=O)OC)c1C(=O)OC	0.209	-0.186 (inactive)	0.73 (inactive)	1.01 (inactive)	1.01 (inactive)	-0.0709	0.174	1.31	1.11	2.09	-1.26 (inactive)	0.0768	25.6 (active)	7.39 (inactive)	0.709 (inactive)	1.07 (inactive)	-0.524	-1.59 (inactive)	-0.491 (inactive)	-1.14
C=C(CCCC)C(=O)CC[C@@H](OC(=O)c1cccnc1)c1ccc(CO)o1	0.314	-0.0785 (inactive)	-0.0897 (inactive)	2.41 (inactive)	0.783 (inactive)	1.05	-0.0774	0.984	1.74	2.04	-0.367 (inactive)	-0.289	3.22 (inactive)	0.449 (inactive)	0.873 (inactive)	0.258 (inactive)	0.264	0.341 (inactive)	-0.942 (inactive)	-1.04
COCCOC(=O)N1C(=O)[C@@]2(c3cc(C#CC4=CCCCC4)ccc31)[C@H](C(N)=O)[C@H]1C(=O)O[C@H](c3ccccc3)[C@H](c3ccccc3)N1[C@@H]2c1ccc(OCCO)cc1	0.14	-4.37 (inactive)	-1.72 (inactive)	-0.195 (inactive)	-0.327 (inactive)	-0.602	-0.406	0.394	0.644	1.02	0.102 (inactive)	-0.273	6.77 (inactive)	3.03 (inactive)	2.5 (inactive)	1.96 (inactive)	0.375	1.54 (inactive)	1.41 (inactive)	1.96
[N-]=[N+]=Nc1ccccc1C[C@@]1(C(=O)NCCN2CCOCC2)N=C(c2ccc(OCCCO)cc2)O[C@@H]1c1ccccc1	0.785	-3.8 (inactive)	-0.49 (inactive)	-0.435 (inactive)	-1.61 (inactive)	0.302	0.258	0.304	0.617	0.721	1.06 (inactive)	0.234	28.8 (active)	24.3 (active)	2.41 (inactive)	5.39 (inactive)	0.368	-0.57 (inactive)	1.25 (inactive)	0.589
[N-]=[N+]=Nc1ccccc1C[C@]1(C(=O)NCC(O)CO)N=C(c2ccc(OCCCO)cc2)O[C@H]1c1ccccc1N=[N+]=[N-] (stereo not given in full)	0.246	-3.86 (inactive)	-0.0958 (inactive)	1.05 (inactive)	-1.49 (inactive)	0.0136	0.192	-0.0376	0.585	-0.524	0.394 (inactive)	-0.0295	29.2 (active)	29 (active)	0.581 (inactive)	2.68 (inactive)	0.0471	-2.76 (inactive)	-0.295 (inactive)	-1.67
C=CCN1C(=O)[C@]2(O[C@H](CCO)[C@@H]([Si](C)(C)c3ccc(OC)cc3)[C@@H]2C)c2cc(N3CCCCC3=O)ccc21	0.193	-5.37 (inactive)	0.597 (inactive)	3.85 (inactive)	0.22 (inactive)	0.802	0.103	1.1	0.364	2.24	0.143 (inactive)	0.0004	4.68 (inactive)	2.25 (inactive)	-0.328 (inactive)	1.7 (inactive)	1.14	0.972 (inactive)	0.43 (inactive)	0.801
C=CCNC(=O)[C@@H]1[C@H]2C(=O)O[C@H](c3ccccc3)[C@H](c3ccccc3)N2[C@H](c2ccc(OCCO)cc2)[C@@]12C(=O)Nc1ccc(C#Cc3ccc(OC)cc3)cc12	0.233	-4.16 (inactive)	-0.486 (inactive)	-0.195 (inactive)	0.236 (inactive)	1.01	0.0125	0.406	0.602	1.64	0.411 (inactive)	0.498	3.18 (inactive)	1.46 (inactive)	0.931 (inactive)	0.677 (inactive)	0.278	1.04 (inactive)	-1.11 (inactive)	0.959
